Laboratory results: PubChem BioAssay (NCI)
The panel holds about 83,000 compounds, 20% with a hit somewhere; the sample as a whole holds those more often.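 Single-dose data. Exposure time 48 hours. Values below 10 considered active.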 Calls of active or inactive are those of the source.

What follows are molecules tested on T-47D breast (assay: NCI-60 one-dose screen, 48 h (100 = growth as untreated, 0 = no growth, -100 = all killed)). Settings: 10 µM unless noted.

Row | SMILES | growth
1 | [2H]C([2H])([2H])Oc1ccc(F)cc1/C=C/C(=O)/C=C(O)/C=C/c1cc(F)ccc1OC([2H])([2H])[2H] | 73.5% (inactive)
2 | C=CC(=O)Nc1ccc(Nc2nccc(-c3ccc(N4CCCC4)c(C#N)c3)n2)cc1 | 41.5% (inactive)
3 | N#CC1=C(N)Oc2ccc3ccccc3c2C1c1ccc([N+](=O)[O-])cc1 (stereo unspecified) | 82.5% (inactive)
4 | CCOC(=O)c1nn(CC(O)c2ccccc2)c(NC(=O)Nc2cccc(F)c2)c1C (stereo unspecified) | 90.1% (inactive)
5 | Nn1c(=O)c(=O)[nH]c2c(cnn2-c2ccccc2)c1=O | 108% (inactive)
6 | O=[N+]([O-])c1cc(NS(=O)(=O)c2ccccc2)ccc1NS(=O)(=O)c1ccccc1 | 104% (inactive)
7 | C=C1C(=O)O[C@H]2[C@H]1CC/C(COC(=O)NCc1ccc(Cn3c(=O)sn(-c4ccc(C#N)cc4)c3=O)cc1)=C\CC[C@@]1(C)O[C@@H]21 | 28.1% (inactive)
8 | Cc1nc2c(c(=O)[nH]1)C(c1ccccc1)c1ccc3ccccc3c1O2 (stereo unspecified) | 39.1% (inactive)
9 | COC1=C(C)C(=O)N2[C@@H]1[C@H](c1ccccc1)OC21C=CC(=O)C=C1 | 17.6% (inactive)
10 | COc1cccc(CCNc2ncnc3c2ncn3Cc2nnc3c4ccccc4c(Cl)nn23)c1 | 48.5% (inactive)
11 | Fc1ccc(Cn2cc(CSc3nc4ccccc4o3)nn2)cc1 | 85.3% (inactive)
12 | CC(=O)ON1CCCC(P(=O)(OCCSC(=O)C(C)(C)C)OCCSC(=O)C(C)(C)C)C1=O (stereo unspecified) | 14.8% (inactive)
13 | O=c1cc(-c2ccccc2)[nH]c2ncc(-c3ccc(F)cc3)n12 | 74.3% (inactive)
14 | COC(=O)c1ccc(NC(=O)Nc2ccc(C(=O)OC)cc2)cc1 | 89% (inactive)
15 | N#C/C(=C\c1ccc(-c2cccc(C(F)(F)F)c2)o1)c1ccccc1 | 35.6% (inactive)
16 | COc1ccc2cc(-c3ccnc4c(N=Nc5ccc(Cl)cc5)c(N)nn34)ccc2c1 | 94.5% (inactive)
17 | O=C(Cc1ccc(NC(=O)c2cccc(Cl)c2)cc1)NCc1ccccc1 | 54.2% (inactive)
18 | CCS/C(Nc1ccccc1)=C(\C#N)C(=O)Nc1ccc(OC)cc1 | 25.4% (inactive)

Row | SMILES | growth
19 | CC[N+]1(CC)CC[N+]2(CCCC(C)CC2)CC1 (stereo unspecified) | 103% (inactive)
20 | COc1ccc(C(=O)/C=C/c2ccc(Cl)cc2)cc1S(=O)(=O)Nc1c(N)nc(SC)[nH]c1=O | 62.5% (inactive)
21 | C=C1C(=O)O[C@H]2[C@H]1CC/C(COC(=O)/C=C/C(=O)OC/C1=C/CC[C@@]3(C)O[C@H]3[C@H]3OC(=O)C(=C)[C@@H]3CC1)=C\CC[C@@]1(C)O[C@@H]21 | 32.9% (inactive)
22 | O=C1/C(=C\c2cccc3nccnc23)SC(=S)N1CCc1ccc(O)cc1 | 82.5% (inactive)
23 | O=S(=O)(NCCNc1nccc(-c2c(-c3ccc(F)c(O)c3)nc3sccn23)n1)c1ccc(F)cc1 | 35.9% (inactive)
24 | CC/C=C\C[C@H](O)C/C=C1/C(=O)C=C[C@@H]1C/C=C\CCCC(=O)O | 12% (inactive)
25 | O=C1/C=C/[C@@H](O)[C@@H]2C[C@@H](O)C[C@H]2/C=C/CCC[C@H](CCO)O1 | -17.8% (active)
26 | COc1cc(-c2nc3sccn3c2-c2ccnc(NCCNS(=O)(=O)c3ccc(Cl)cc3)n2)ccc1F | 1.61% (active)
27 | C#Cc1cccc(Nc2nc(C)nc3cc(NC(=O)CCl)ccc23)c1 | -55.3% (active)
28 | O=C(NNC(=O)c1ccc(NC(=O)c2ccccn2)cc1)Nc1ccc2ccccc2c1 | 106% (inactive)
29 | CC1(C)C(N)=Nc2cc(OCCCN3Cc4ccccc4C3)c(OCC3CC3)cc21 | 45.8% (inactive)
30 | CN(CCC(=O)c1ccccc1)CCC(=O)c1ccccc1 | 113% (inactive)
31 | CCSc1oc(C)nc1[P+](c1ccccc1)(c1ccccc1)c1ccccc1 | 14.6% (inactive)
32 | C=CCC(CCCC)(C(=O)OCC)C(=O)OCC | 107% (inactive)
33 | Fc1cccc(-c2ccc3c(c2)C2(CCNCC2)CN3)c1 | 78.9% (inactive)
34 | CN(C)S(=O)(=O)Oc1ccc(-c2sc3cc(OS(=O)(=O)N(C)C)ccc3c2C(=O)c2ccc(OCCN3CCCCC3)cc2)cc1 | 44.8% (inactive)
35 | COc1cc2c(cc1OCCCCN1CCN(C(=S)SCCC(C#N)(c3ccccc3)c3ccccc3)CC1)N=C[C@@H]1CCCN1C2=O | -13.3% (active)
36 | CC(C)(C)n1cc(-c2ccnc(NCCNS(=O)(=O)c3ccc(O)cc3)c2)c(-c2cccc(O)c2)n1 | 88.4% (inactive)
